From PubChem BioAssay (Tox21)
Inconclusive results are not listed. Calls of active or inactive are those of the source. Unless noted, calls come from the whole dose curve; as a rule, active = well fitted curve in the direction sought with a large enough effect in the repeat runs; inconclusive = weak or mixed curves; inactive = no such curve, though single readings can be large; an effect the other way counts as inactive or inconclusive.

Assays:
[1] = qHTS assay to identify small molecule agonists of H2AX - cell viability counter screen (AID 1224847; calls by dose curve; note: nearly all actives have a fitted effect of over 30% in size; note: potency is the fitted concentration of half-maximal effect; for activity change, negative = cytotoxicity: top concentration of the series differs between compounds; % is set by controls: 0 for no effect and ±100 for the full control effect)
In short: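 Quantitative HTS viability measurement: CHO-K1 wild-type cells in serum (10% FBS) medium, short 3 hr drug exposure at 37C with 0.76% DMSO, CellTiter-Glo luminescent detection.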

[2] = qHTS assay to identify small molecule agonists of the estrogen related receptor (ERR) signaling pathway from Tox21 library (AID 1224849; calls by dose curve; note: % is set by controls: 0 for no effect and ±100 for the full control effect; nearly all actives have a fitted effect of over 15% in size); details: ERR reporter cell line, ONE-Glo luciferase, 18 h; at 92.4 µM (top of the series) unless noted
In short: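 ERR reporter cells (NTP line) pre-incubated 6 hours at 37 C, then exposed to compounds for 18 hours at 37 C. ONE-Glo luciferase luminescence was read after 30 minutes at room temperature.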

[3] = qHTS RealTime-Glo MT Cell Viability Assay in HepG2 cells - 24 hour (AID 1224867); note: nearly all actives have a fitted effect of over 50% in size; note: potency is the fitted concentration of half-maximal effect; for activity change, negative = cytotoxicity: % is set by controls: 0 for no effect and ±100 for the full control effect
In short: (§1)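 Compound treatment began 5 h after plating HepG2 cells (600/well) with NanoLuc luciferase and prosubstrate. Plates stayed at 37 C for 40 h; luminescence was captured at six time points, 0 h through 40 h.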

[4] = qHTS RealTime-Glo MT Cell Viability Assay in HEK293 cells - 32 hour (AID 1224868); note: nearly all actives have a fitted effect of over 50% in size; note: potency is the fitted concentration of half-maximal effect; for activity change, negative = cytotoxic: top concentration of the series differs between compounds; % is set by controls: 0 for no effect and ±100 for the full control effect
In short: (§2)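 Quantitative high-throughput screen of the Tox21 10K library in HEK293: cells and RealTime-Glo reagents plated together, compound added at 5 h, luminescence monitored through 40 h at 37 C.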

[5] = A CellTox Green Cytotoxicity Assay to monitor cytotoxicity in HEK293 cells - 0 hour (AID 1224869); note: nearly all actives have a fitted effect of over 50% in size; note: potency is the fitted concentration of half-maximal effect; for Cytotoxicity: % is set by controls: 0 for no effect and ±100 for the full control effect
In short: (§3)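 HEK293 cells, 600/well, were preincubated 5 hours and then exposed to compounds at 37 C for up to 40 hours. A cell-impermeant cyanine dye staining dead-cell DNA was read by fluorescence at 0, 8, 16, 24, 32 and 40 h time points.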

[6] = qHTS RealTime-Glo MT Cell Viability Assay in HepG2 cells - 40 hour (AID 1224870); note: nearly all actives have a fitted effect of over 50% in size; note: potency is the fitted concentration of half-maximal effect
In short: (§4)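 HepG2 cells mixed with RealTime-Glo MT reagents (NanoLuc plus cell-permeant prosubstrate) were seeded at 600 cells/well, incubated 5 h at 37 C/5% CO2, then pinned with compounds in DMSO; nonlytic luminescence tracked viability during 40 h treatment.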

[7] = A CellTox Green Cytotoxicity Assay to monitor cytotoxicity in HEK293 cells - 40 hour (AID 1224871); note: nearly all actives have a fitted effect of over 45% in size; note: potency is the fitted concentration of half-maximal effect
In short: as §3

[8] = qHTS RealTime-Glo MT Cell Viability Assay in HEK293 cells - 16 hour (AID 1224872); note: nearly all actives have a fitted effect of over 50% in size; note: potency is the fitted concentration of half-maximal effect
In short: as §2

[9] = qHTS RealTime-Glo MT Cell Viability Assay in HepG2 cells - 8 hour (AID 1224873); note: nearly all actives have a fitted effect of over 55% in size; note: potency is the fitted concentration of half-maximal effect
In short: as §4

[10] = qHTS RealTime-Glo MT Cell Viability Assay in HEK293 cells - 40 hour (AID 1224874); details: RealTime-Glo luminescence; max response: hits give low values; note: nearly all actives have a fitted effect of over 50% in size; note: potency is the fitted concentration of half-maximal effect
In short: (§5)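 600 cells/well were plated with the nonlytic NanoLuc/prosubstrate reagent, pre-incubated 5 h, then given 23 nL of compound in DMSO. Incubation at 37 C for 40 h, with luminescence from viable-cell-reduced substrate read repeatedly from 0 h.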

[11] = A CellTox Green Cytotoxicity Assay to monitor cytotoxicity in HEK293 cells - 24 hour (AID 1224875); note: nearly all actives have a fitted effect of over 45% in size; note: potency is the fitted concentration of half-maximal effect
In short: as §3

[12] = A CellTox Green Cytotoxicity Assay to monitor cytotoxicity in HepG2 cells - 16 hour (AID 1224876); note: nearly all actives have a fitted effect of over 45% in size; note: potency is the fitted concentration of half-maximal effect
In short: (§6)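 HepG2 cells, 600/well, preincubated 5 h with CellTox Green dye, then exposed to Tox21 compounds in DMSO at 37 C for up to 40 h. Dead-cell DNA fluorescence read at the indicated time point.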

[13] = A CellTox Green Cytotoxicity Assay to monitor cytotoxicity in HepG2 cells - 24 hour (AID 1224878); note: nearly all actives have a fitted effect of over 45% in size; note: potency is the fitted concentration of half-maximal effect
In short: as §6

[14] = A CellTox Green Cytotoxicity Assay to monitor cytotoxicity in HepG2 cells - 40 hour (AID 1224879); note: nearly all actives have a fitted effect of over 40% in size; note: potency is the fitted concentration of half-maximal effect
In short: as §6

[15] = qHTS RealTime-Glo MT Cell Viability Assay in HEK293 cells - 0 hour (AID 1224880)
In short: as §5

[16] = A CellTox Green Cytotoxicity Assay to monitor cytotoxicity in HEK293 cells - 32 hour (AID 1224881); note: nearly all actives have a fitted effect of over 40% in size; note: potency is the fitted concentration of half-maximal effect
In short: as §3

[17] = qHTS RealTime-Glo MT Cell Viability Assay in HepG2 cells - 32 hour (AID 1224877); note: nearly all actives have a fitted effect of over 55% in size; note: potency is the fitted concentration of half-maximal effect
In short: as §1

[18] = qHTS assay to identify small molecule antagonists of the estrogen related receptor (ERR) signaling pathway from Tox21 library (AID 1224848)
In short: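 Screening used an ERR reporter line supplied by NTP, exposed for 18 h at 37 C to library compounds delivered in DMSO. Signal was luciferase luminescence developed with ONE-Glo at room temperature for 30 min.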

[19] = qHTS assay to identify small molecule agonists of the hypoxia (HIF-1) signaling pathway (AID 1224846; active = well fitted activation curve with a large enough effect in the signal ratio in the repeat runs, not every such curve was filed as active; the % refers to the signal ratio; note: potency is the fitted concentration of half-maximal effect)
In short: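 HRE-bla ME-180 beta-lactamase reporter cells in medium with 0.5% dialyzed FBS, pre-incubated 5 h then exposed to compounds 17 h at 37C, 5% CO2; reporter induction read with CCF4-AM FRET substrate.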

Nc1cc(C(F)(F)F)ccc1S
inactive: Potency [1] | activity change, positive = activation [2] -31.1% [at 42.5 µM] | Potency [3] | Potency [4] | Potency [5] | Potency [6] | Potency [7] | Potency [8] | Potency [9] | max response [10] 3.21% | Potency [11] | Potency [12] | Potency [13] | Potency [14] | Potency [15] | Potency [16]

Nc1ccccc1O
inactive: Potency [1] | activity change, positive = activation [2] -27.3% | Potency [3] | Potency [5] | Potency [6] | Potency [7] | Potency [8] | Potency [9] | Potency [11] | Potency [12] | Potency [17] | Potency [13] | Potency [14] | Potency [15] | Potency [16]

OCCN(CCO)c1nc(N2CCCCC2)c2nc(N(CCO)CCO)nc(N3CCCCC3)c2n1
active: Potency [18] 13.3 µM | Potency [4] 26.8 µM | Potency [5] 21.3 µM | Potency [7] 19 µM | Potency [10] 26.8 µM | Potency [11] 21.3 µM | Potency [12] 23.9 µM | Potency [13] 23.9 µM | Potency [14] 23.9 µM | Potency [16] 19 µM
inactive: Potency [1] | activity change, positive = activation [2] -56% [at 42.5 µM] | Potency [3] | Potency [6] | Potency [9] | Potency [17] | Potency [15]

O=C1CCCc2c1cc1ccc3cccc4ccc2c1c34
active: Potency [19] 49.6 µM | Potency [4] 11.1 µM | Potency [10] 9.89 µM
inactive: Potency [3] | Potency [5] | Potency [6] | Potency [11] | Potency [12] | Potency [17] | Potency [13] | Potency [14] | Potency [15]

O=C(OC[C@H]1O[C@@H](OC(=O)c2cc(O)c(O)c(OC(=O)c3cc(O)c(O)c(O)c3)c2)[C@H](OC(=O)c2cc(O)c(O)c(OC(=O)c3cc(O)c(O)c(O)c3)c2)[C@@H](OC(=O)c2cc(O)c(O)c(OC(=O)c3cc(O)c(O)c(O)c3)c2)[C@@H]1OC(=O)c1cc(O)c(O)c(OC(=O)c2cc(O)c(O)c(O)c2)c1)c1cc(O)c(O)c(OC(=O)c2cc(O)c(O)c(O)c2)c1
inactive: Potency [1] | activity change, positive = activation [2] -16% [at 19 µM] | activity change, negative = cytotoxic [4] -17.3% [at 15.8 µM] | cytotoxicity [5] -16.9% [at 15.8 µM] | cytotoxicity increase [7] -40.6% [at 15.8 µM] | activity change, negative = cytotoxicity [8] -9.99% [at 15.8 µM] | activity change [11] -38.6% [at 15.8 µM, hits give high values] | cytotoxicity increase [12] -47.1% [at 15.8 µM] | cytotoxicity [13] -52.4% [at 15.8 µM] | cytotoxicity increase [14] -56% [at 15.8 µM] | cytotoxicity increase [16] -42.7% [at 15.8 µM]

CC(C)c1ccc2c(c1)CC[C@H]1[C@](C)(CN)CCC[C@]21C
active: Potency [1] 89.8 µM | Potency [18] 68.6 µM | Potency [3] 13.8 µM | Potency [4] 11 µM | Potency [6] 11 µM | Potency [7] 19.5 µM | Potency [8] 13.8 µM | Potency [9] 34.7 µM | Potency [10] 11 µM | Potency [11] 19.5 µM | Potency [12] 19.5 µM | Potency [17] 11 µM | Potency [13] 13.8 µM | Potency [14] 11 µM | Potency [16] 19.5 µM
inactive: activity change, positive = activation [2] -75.7% | Potency [5]
